Our source for the composite z-score, z-score and composite Z-score values is PubChem BioAssay.

Calls of active or inactive are those of the source.

Test [1] has as its system Human papillomavirus type 1a protein E7 (residues 44-93). The test can be described thus: small molecules binding HPV E7 44-93 – biochemical, small-molecule microarray, residues 44-93, 635 nm fluorescence, primary screen (AID 1108).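 Further: E7 fragment applied at 1 µg/mL in TBST for 1 h at 4 C; score combines spot fluorescence with its signal to noise ratio.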 To be noted: fluorescence 635 nm, higher = more signal.
Test [2] can be described thus: hepatitis C replication reporter changes, two-sided – Huh7 cells, luciferase reporter, HCV replication inhibitor project, primary screen (AID 1109).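 Further: huh7 hepatoma cells harbouring a luciferase neomycin HCV replicon reporter; luciferase luminescence as measure of HCV replicon replication; test concentration not given here.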 Particulars: Huh7 HCV replicon luciferase reporter, 48 h; higher = more signal.
For test [3], the target named is Left-right determination factor 2 (Homo sapiens) (UniProt O00292). The test can be described thus: small molecules binding LEFTY2 protein – biochemical, small-molecule microarray, 635 nm fluorescence scan, primary screen (AID 1110). Particulars: higher = more signal.
The target in test [4] is Calmodulin-1 (Homo sapiens) (UniProt P0DP23). Description: small molecules binding calmodulin-1 with EGTA – biochemical, small-molecule microarray, Cy5-labelled CALM1, profiling panel (AID 1111).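 Further: labelled calmodulin applied in Tris saline Tween buffer holding calcium plus EGTA and DTT.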 Particulars: Cy5-CALM1 binding fluorescence, higher = more signal.
Test [5] shares this target. The test can be described thus: small molecules binding Ca-loaded calmodulin-1 – biochemical, small-molecule microarray, Cy5-labelled CALM1, plus calcium, artefact control for SMM control-protein annotation, profiling panel (AID 1112).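 Further: score merges spot fluorescence with signal to noise from triplicate slides.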 Particulars: Cy5-CALM1 binding fluorescence, higher = more signal.
Test [6] in a line: probe aWnt5a binding to arrayed compounds – biochemical, biotinylated probe, 635/667 nm fluorescence, primary screen (AID 1113).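 Further: score merges 667 nm fluorescence intensity with signal-to-noise per printed feature.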 Particulars: small-molecule microarray, higher = more signal.
A short description of test [7]: probe aShh binding to arrayed compounds – biochemical, biotinylated probe, 635/667 nm fluorescence, primary screen (AID 1114).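 Further: probe is biotin-labelled aShh protein from a stem cell growth factor screen; measures binding of labelled protein to compounds printed on the slide; score merges feature fluorescence at 667 nm with signal-to-noise.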 To be noted: small-molecule microarray, higher = more signal.
Test [8] can be described thus: probe aNog binding to arrayed compounds – biochemical, biotinylated probe, 635/667 nm fluorescence, primary screen (AID 1115).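 Further: probe is biotinylated aNog protein used at 0.15 µg/mL for 1 h at 4 C; z-score combines 667 nm fluorescence of each spot with its signal to noise.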 Particulars: small-molecule microarray, higher = more signal.
In test [9] the target is Torsin-1A-interacting protein 1 (Homo sapiens) (UniProt Q5JTV8). The test can be described thus: compound microarray binding of lysate hLAP1 – cell lysate, small-molecule microarray, COS7 lysate, 635/667 nm fluorescence, primary screen (AID 1116). Particulars: 635 nm fluorescence, higher = more signal.
The target in test [10] is Alpha-bungarotoxin (Bungarus multicinctus) (UniProt P60615). Description: compounds binding labelled alpha-BTX control protein – biochemical, small-molecule microarray, Alexa647 label, 635/667 nm fluorescence, artefact control for SMM control protein annotation, profiling panel (AID 1117). To be noted: alpha-BTX-A647 binding fluorescence, higher = more signal.
The next test addresses Albumin (Bos taurus) (UniProt P02769). Description: compounds binding labelled BSA control protein – biochemical, small-molecule microarray, Alexa647 label, 635/667 nm fluorescence, artefact control for SMM control protein annotation, profiling panel (AID 1118).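 Further: score merges 667 nm emission intensity and signal-to-noise per printed compound spot.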 Particulars: BSA-A647 binding, fluorescence 635 nm, higher = more signal.
Test [11] in a line: probe aXIP binding to arrayed compounds – biochemical, NeuroSMM set, 635/667 nm fluorescence, primary screen (AID 1119).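 Further: probe is the protein aXip251-270 applied at 1 µg/mL to compound-printed slides; binding of probe to printed compounds measured as 667 nm fluorescence plus signal to noise.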 To be noted: small-molecule microarray, higher = more signal, called active from +8 up or from −8 down.
Test [12] is described as follows: probe aNOTCH3 binding on compound microarray – biochemical, small-molecule microarray, 635/667 nm fluorescence, primary screen (AID 1120).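 Further: probe is a biotin-tagged antibody raised against NOTCH3 rather than NOTCH3 protein; score merges spot fluorescence near 667 nm with spot signal to noise.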 To be noted: higher = more signal.
A short description of test [13]: probe aNOTCH2 binding on compound microarray – biochemical, small-molecule microarray, 635/667 nm fluorescence, primary screen (AID 1121).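 Further: score merges feature fluorescence read at 667 nm with its signal to noise.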 To be noted: higher = more signal.
The target of test [14] is Carbonic anhydrase 2 (Homo sapiens) (UniProt P00918). The test can be described thus: compounds binding carbonic anhydrase 2 – biochemical, small-molecule microarray, Alexa647-labelled CAII, profiling panel (AID 1122). Particulars: CAII-A647 binding fluorescence, higher = more signal.
Test [15] can be described thus: COS7 lysate on small-molecule microarray, probe aHis, 635 nm (AID 1123).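 Further: z-score combines 667nm fluorescence intensity with signal-to-noise per printed compound spot.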 To be noted: COS7 cell lysate, fluorescence, higher = more signal.
Test [16] in a line: probe aLAP1 signal on lysate-treated microarray – cell lysate, small-molecule microarray, COS7 lysate, primary screen (AID 1124).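 Further: lysate comes from COS7 cells expressing LAP1 and is applied at 0.3 µg/mL; score merges spot fluorescence near 667 nm with signal-to-noise over triplicate slides.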 Particulars: probe aLAP1, fluorescence, higher = more signal.
Another test has as its system Sam68 (KHDRBS1). Description: compounds binding KHDRBS1 protein – biochemical, small-molecule microarray, 635 nm fluorescence, primary screen (AID 1125).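 Further: score merges 667 nm channel intensity with signal to noise over triplicate slides.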 Particulars: higher = more signal.
The subject of test [17] is Chordin-like protein 2 (CHRDL2). Description: compounds binding chordin-like 2 – biochemical, small-molecule microarray, 635 nm fluorescence, primary screen (AID 1126).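 Further: printed compound slides probed with Chrdl2 protein at 4 µg/mL for 1 h at 4 C; score merges 667 nm emission intensity with signal to noise over three replicate slides.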 To be noted: fluorescence 635 nm, higher = more signal.
In test [18] the target is Concanavalin-A (Canavalia ensiformis) (UniProt P02866). The test can be described thus: compounds binding concanavalin A lectin – biochemical, small-molecule microarray, Alexa647 label, 635 nm, artefact control for SMM control protein annotation, primary screen (AID 1127).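 Further: z combines 667 nm emission intensity with signal-to-noise across three replicate slides.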 To be noted: ConA-A647 binding fluorescence, higher = more signal.
Concanavalin-A (Canavalia ensiformis), sequence (P02866 whole entry, looked up): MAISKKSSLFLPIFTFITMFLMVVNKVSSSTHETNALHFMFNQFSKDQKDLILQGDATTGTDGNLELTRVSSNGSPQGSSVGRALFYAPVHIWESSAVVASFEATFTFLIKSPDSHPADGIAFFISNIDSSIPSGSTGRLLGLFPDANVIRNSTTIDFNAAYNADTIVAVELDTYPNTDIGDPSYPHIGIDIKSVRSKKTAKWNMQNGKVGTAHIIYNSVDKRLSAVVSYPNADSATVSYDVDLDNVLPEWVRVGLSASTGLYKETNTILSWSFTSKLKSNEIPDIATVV

Alpha-bungarotoxin (Bungarus multicinctus), sequence (P60615 whole entry, looked up): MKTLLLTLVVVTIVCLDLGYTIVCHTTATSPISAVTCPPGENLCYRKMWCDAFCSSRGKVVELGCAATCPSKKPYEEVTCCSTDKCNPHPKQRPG
Albumin (Bos taurus), sequence (P02769 whole entry, looked up): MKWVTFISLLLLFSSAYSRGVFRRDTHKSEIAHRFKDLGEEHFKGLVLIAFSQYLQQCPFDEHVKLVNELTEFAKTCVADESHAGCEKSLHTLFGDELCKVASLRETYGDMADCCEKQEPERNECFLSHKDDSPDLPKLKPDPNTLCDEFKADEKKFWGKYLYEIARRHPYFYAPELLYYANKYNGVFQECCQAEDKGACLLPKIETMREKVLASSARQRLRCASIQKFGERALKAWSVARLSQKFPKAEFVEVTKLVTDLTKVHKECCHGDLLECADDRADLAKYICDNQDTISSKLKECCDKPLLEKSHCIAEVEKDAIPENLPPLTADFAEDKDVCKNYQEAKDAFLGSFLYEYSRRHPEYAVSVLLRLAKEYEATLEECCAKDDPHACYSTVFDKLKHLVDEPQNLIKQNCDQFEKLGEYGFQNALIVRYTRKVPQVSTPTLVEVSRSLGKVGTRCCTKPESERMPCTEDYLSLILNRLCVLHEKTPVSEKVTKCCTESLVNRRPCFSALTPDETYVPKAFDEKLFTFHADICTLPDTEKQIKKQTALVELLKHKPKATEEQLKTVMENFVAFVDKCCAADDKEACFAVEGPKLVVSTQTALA
Left-right determination factor 2 (Homo sapiens), sequence (O00292 whole entry, looked up): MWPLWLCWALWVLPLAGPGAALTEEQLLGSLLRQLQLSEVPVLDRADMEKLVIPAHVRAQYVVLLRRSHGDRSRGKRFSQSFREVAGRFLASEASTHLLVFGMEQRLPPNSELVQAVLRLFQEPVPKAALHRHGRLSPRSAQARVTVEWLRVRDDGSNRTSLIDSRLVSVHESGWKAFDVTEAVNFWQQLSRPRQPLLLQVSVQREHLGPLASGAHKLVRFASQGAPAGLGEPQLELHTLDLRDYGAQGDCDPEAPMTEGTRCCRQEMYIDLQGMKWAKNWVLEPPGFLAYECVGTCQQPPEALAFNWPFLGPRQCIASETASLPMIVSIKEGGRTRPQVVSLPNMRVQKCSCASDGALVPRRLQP
Torsin-1A-interacting protein 1 (Homo sapiens), sequence (Q5JTV8 whole entry, looked up): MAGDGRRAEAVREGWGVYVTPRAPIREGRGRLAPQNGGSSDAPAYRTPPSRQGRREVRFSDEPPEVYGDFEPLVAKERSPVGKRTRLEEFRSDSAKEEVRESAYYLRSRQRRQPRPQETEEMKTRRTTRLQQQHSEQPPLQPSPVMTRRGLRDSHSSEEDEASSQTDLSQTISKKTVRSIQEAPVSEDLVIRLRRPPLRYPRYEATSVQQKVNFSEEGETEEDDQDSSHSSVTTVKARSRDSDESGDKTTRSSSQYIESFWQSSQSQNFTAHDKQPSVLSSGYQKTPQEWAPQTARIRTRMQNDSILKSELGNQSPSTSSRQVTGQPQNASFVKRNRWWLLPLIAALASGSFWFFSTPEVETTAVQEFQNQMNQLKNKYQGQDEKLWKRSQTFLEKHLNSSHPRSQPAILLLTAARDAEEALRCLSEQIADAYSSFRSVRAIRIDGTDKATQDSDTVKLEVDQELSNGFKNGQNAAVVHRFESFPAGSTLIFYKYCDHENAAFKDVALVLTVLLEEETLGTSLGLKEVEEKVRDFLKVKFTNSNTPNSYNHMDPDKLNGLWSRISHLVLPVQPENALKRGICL

Regarding `COc1ccc(C(=O)Nc2ccc(CN3C(=O)[C@@]4(O[C@@H](CC(=O)N5CCC[C@H]5CO)[C@H]([Si](C)(C)c5ccc(OC)cc5)[C@H]4C)c4ccccc43)cc2)cc1`, the composite z-score was 0.825 in [1]; 1.13 in [3]; 0.11 in test [4]; -0.654 in test [5]; -0.0643 in test [6]; 0.0639 in [7]. Moreover, the composite z-score was -0.0503 in test [8]; 1.01 in test [9]; 1.12 in [10]; 0.042 in the test with Albumin (Bos taurus); -0.0219 in [12]; -0.0389 in test [13]. Further, the composite z-score in [14] was determined as 0.51; in test [15] it was 1.78; in [16], 0.045; with Sam68 (KHDRBS1), 1.31; in [17], 0.989; in test [18] it was 1.08. The compound further showed a z-score in test [2] of -2.19. Besides, the composite Z-score in test [11] is 0.277 (inactive).

On to `CCCC[C@H]1OB(O)C[C@H]2C1=C(COc1ccccc1)C[C@H]1C(=O)N(C)C(=O)[C@H]12`, for which the composite z-score is -0.121 in test [1]; 0.283 in test [3]; -0.515 in test [4]; -0.255 in [5]; 0.0438 in [6]; 0.0899 in test [7]. The composite z-score in test [8] is -0.106; in test [9], 0.101; in test [10], 0.0648; with Albumin (Bos taurus) it was -0.137; in test [12], -0.0046; in test [13], -0.0596. Moreover, the composite z-score in test [14] is -0.0293; in test [15], 0.486; in test [16], 0.0594; in the test on Sam68 (KHDRBS1), -0.348; in test [17], 0.497; in test [18], -0.271. This compound also came in with a z-score in test [2] of -0.271. Moreover, in [11], the composite Z-score is -0.252 (inactive).

`O=C1C2C=CC(C(O)c3c(F)cccc3Cl)N(Nc3ccccc3)C2C(=O)N1c1ccccc1` (stereo not given): the composite z-score in test [1] amounted to 1.46; in test [3] it was 0.407; in test [4], 1.46; in test [5] it was 0.546; in test [6], 0.0775; in [7] it was 0.969. The composite z-score in test [8] came out at 1.59; in [9] it was 0.765; in [10], 0.933; with Albumin (Bos taurus), 0.876; in test [12], 0.418; in [13], 0.014. Also, the composite z-score in test [14] was 0.382; in test [15], 2.81; in test [16], 0.045; with Sam68 (KHDRBS1) it was 1.31; in test [17], -0.3; in [18], 1.14. Also, the z-score in [2] was -0.927. The composite Z-score in test [11] is 0.229 (inactive).

With `COC(=O)[C@@]1(Cc2ccc(OC)cc2)[C@H]2c3cc(C(=O)N(C)C)n(CCN4CNCC4=O)c3C[C@H]2CN1C(=O)c1ccccc1`, the composite z-score is -0.662 in test [1]; 0.149 in test [3]; 0.866 in test [4]; 0.701 in test [5]; 0.164 in test [6]; -0.0793 in [7]. The composite z-score was -0.505 in test [8]; 0.528 in test [9]; -0.124 in test [10]; 0.854 in the test with Albumin (Bos taurus); 0.0539 in [12]; 0.0228 in test [13]. The composite z-score in [14] was 0.879; in test [15] it was 0.287; in [16], 0.898; in the test on Sam68 (KHDRBS1), -0.668; in [17], -0.386; in test [18], -0.61. For the same compound, in test [2], the z-score is -0.422. In test [11], the composite Z-score is -0.704 (inactive).

Consider `Cc1ccc(C(C)CC(O)C2C=CC3C(=O)N(c4ccccc4)C(=O)C3N2Nc2ccc([N+](=O)[O-])cc2)o1` (stereo not given), for which the composite z-score was 1.41 in test [1]; 0.135 in test [3]; 1.17 in test [4]; -0.284 in test [5]; -0.0792 in test [6]; -0.229 in [7]. In addition, the composite z-score in test [8] worked out at 0.437; in [9] it was 0.866; in test [10], 1.3; with Albumin (Bos taurus), 0.861; in [12] it was 0.222; in test [13], 0.0129. The composite z-score turned out to be 0.788 in test [14]; 1.96 in test [15]; 0.67 in [16]; 1.32 in the test on Sam68 (KHDRBS1); 0.595 in [17]; 0.977 in test [18]. The z-score in test [2] is -0.212. In test [11], the composite Z-score was -0.608 (inactive).
